Results as given in PubChem BioAssay (NCI).
Compounds without any hit were thinned out: in the full panel of roughly 83,000, 20% have a hit.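 The endpoint reported here, percent growth, reads 100 for growth as untreated, 0 for no net growth and -100 for all cells dead.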 Activity calls are given as the source filed them. Rule for the calls: active = growth percent below 10; inactive = the rest.

Experiments:
Test in all cases: NCI-60 one-dose screen, 48 h (100 = growth as untreated, 0 = no growth, -100 = all killed)
Details in all cases: 10 µM unless noted
[1] = tested on: SR leukemia
[2] = tested on: RPMI-8226 leukemia
[3] = tested on: OVCAR-5 ovarian
[4] = tested on: OVCAR-4 ovarian
[5] = tested on: SK-OV-3 ovarian
[6] = tested on: HS 578T breast
[7] = tested on: NCI/ADR-RES ovarian
[8] = tested on: OVCAR-8 ovarian
[9] = tested on: IGROV1 ovarian
[10] = tested on: OVCAR-3 ovarian

Measured: growth

Cn1c(-c2c(N)n(Cc3cccnc3)c3nc(C#N)c(C#N)nc23)nc2ccccc21
inactive: [1] 40.1% | [2] 94.5% | [3] 78% | [4] 102% | [5] 116% | [6] 106% | [7] 95.5%

Cc1ccc2nc3ccccc3c(NCc3ccccc3)c2c1
inactive: [8] 33.5% | [3] 40.4% | [5] 64.3% | [9] 15.8% | [10] 66% | [6] 69.8% | [7] 29.8%
active: [1] 4.1% | [2] 6.82%

Cc1occc1-c1n[nH]c(=S)n1N1C(=O)CSC1=S
inactive: [1] 102% | [2] 93.8% | [3] 99.6% | [4] 107% | [5] 106% | [9] 102% | [10] 103% | [6] 101% | [7] 101%

N#Cc1c(-c2cccc(Cl)c2)cc(-c2cccc(Cl)c2)[nH]c1=O
inactive: [1] 29.6% | [2] 57.2% | [8] 87.3% | [3] 101% | [5] 82.6% | [9] 70.8% | [6] 56.8% | [7] 64.6%

NC(=N\N=C/c1cccc([N+](=O)[O-])c1)/C(N)=N\N=C/c1cccc([N+](=O)[O-])c1
inactive: [1] 71.3% | [2] 70.5% | [8] 57.8% | [3] 101% | [5] 61.1% | [9] 96.1% | [10] 42.9% | [7] 80.5%
active: [6] -11.6%

CCOc1ccccc1-c1cc(-c2cccs2)c(C#N)c(=O)[nH]1
inactive: [1] 77.4% | [2] 91.2% | [3] 94.6% | [4] 39.2% | [5] 98.7% | [9] 66.7% | [10] 99.7% | [6] 76.6% | [7] 76.7%

NC(=N\N=C/c1ccccc1[N+](=O)[O-])/C(N)=N\N=C/c1ccccc1[N+](=O)[O-]
inactive: [1] 107% | [2] 88.2% | [3] 109% | [4] 111% | [5] 102% | [9] 136% | [10] 116% | [6] 100% | [7] 114%

CC/C=C/C/C=C/C/C=C/C/C=C/C/C=C/C/C=C/CCC(=O)Nc1ccn([C@@H]2O[C@H](CO)[C@@H](O)C2(F)F)c(=O)n1
inactive: [1] 18.5% | [2] 28.1% | [8] 10% | [3] 50.1% | [5] 22% | [9] 57.5% | [6] 76.1% | [7] 14.1%

O=C(Nc1cccc(C(F)(F)F)c1)Nc1cccc(C(F)(F)F)c1
active: [1] -22.6% | [2] -10.5% | [5] -15.3% | [6] 8.56% | [7] 7.46%
inactive: [3] 25.3% | [9] 26.8% | [10] 14.4%

Cc1ccc2[nH]c(=O)c3c(c2c1)OC(N)=C(C#N)C31c2cc(Br)ccc2-c2ccc(Br)cc21
inactive: [1] 72.2% | [3] 61.1% | [4] 21% | [5] 91.8% | [9] 40.1% | [10] 58.9% | [6] 70.8% | [7] 82.3%
active: [2] 3.77%

CC1(c2ccccc2)NC(=O)N(NC(=O)CSc2nc(-c3cccs3)nc3ccccc23)C1=O (stereo not given)
inactive: [1] 67% | [2] 72.9% | [3] 76.7% | [4] 106% | [5] 124% | [9] 88.6% | [10] 95.9% | [6] 101% | [7] 87.9%

COc1cc(/C=C/C(=O)c2cccc(-n3cc(-c4ccccc4)[nH]c3=O)c2)ccc1O
active: [2] -9.6% | [9] 2.96% | [10] 6.11%
inactive: [1] 15.3% | [3] 61.3% | [4] 49.1% | [5] 92.2% | [6] 71.3% | [7] 23.2%

O=C(O)CN1C(=O)CCC1=O
inactive: [1] 112% | [8] 99.4% | [3] 101% | [5] 104% | [10] 115% | [6] 115% | [7] 112%

CCn1c(C)nc2cc(C(N)=O)ccc21
inactive: [1] 104% | [8] 96.2% | [3] 92.6% | [4] 98.2% | [5] 105% | [10] 105% | [6] 108% | [7] 97%

O=Cc1ccc(O)c2ncccc12
active: [1] -41.3% | [4] 5.69% | [9] 4% | [10] -15.2% | [7] -1%
inactive: [3] 50.3% | [5] 97.7% | [6] 41.6%

O=C1/C(=C2/C=Nc3ccccc32)N(O)c2ccccc21
inactive: [2] 38.9% | [8] 62.1% | [3] 78.2% | [4] 50% | [5] 98.8% | [9] 48.1% | [10] 34.8% | [6] 87.7% | [7] 55.2%

CC(=O)n1c(-c2ccc(Cl)cc2)nc2c(c1=O)C(c1ccc(Cl)cc1)c1sc3c(Cl)cccc3c1O2 (stereo not given)
inactive: [4] 17.3%
active: [1] -14.9% | [8] -31.5% | [3] -3.95% | [5] -2.53% | [10] -50.4% | [6] -9.23% | [7] -17.2%

Cn1cc(-c2csc(-c3ccccc3)n2)c2cccnc21
active: [1] 0.511% [100 µM] | [8] 2.29% [100 µM] | [3] -44.2% [100 µM] | [4] -19.4% [100 µM] | [5] -30.1% [100 µM] | [9] -20.7% [100 µM] | [10] -31.8% [100 µM] | [7] -27.8% [100 µM]
inactive: [6] 20.8% [100 µM]

CC(C)(C)c1ccc(/C=C/C(=O)Nc2ccc(O)cc2)cc1
inactive: [2] 59.8% | [8] 45.7% | [3] 89.8% | [4] 73.8% | [5] 96.8% | [9] 62.2% | [10] 60.4% | [6] 80.4% | [7] 59.9%

COc1cccc(-c2nc3sccn3c2-c2ccnc(NCCNS(=O)(=O)c3cccc(Cl)c3)c2)c1
inactive: [8] 21.4% | [3] 89.6% | [4] 34% | [5] 65.6% | [9] 41.8% | [10] 48.2% | [6] 38.6% | [7] 22.7%
active: [2] -4.85%

O=C1Nc2ccccc2/C1=C/c1cn(C(=O)c2c(Cl)cccc2Cl)c2ccccc12
inactive: [2] 51.8% | [8] 52.3% | [3] 85% | [4] 50.4% | [5] 71.8% | [9] 25.8% | [10] 43% | [6] 64.7% | [7] 57.7%

COC(=O)[C@]12CC[C@@H](C)[C@H](C)[C@@H]1C1=CC[C@@H]3[C@@]4(C)C(C=O)=C[C@@](C)(COC(C)=O)[C@@H]4C(=O)C[C@@]3(C)[C@]1(C)CC2
inactive: [1] 48.3% | [8] 41.5% | [3] 68.8% | [4] 38.1% | [5] 42.3% | [9] 46.3% | [10] 39.1% | [6] 65.1% | [7] 34%

N=c1sc(Cc2ccc(Cl)cc2)cn1CC(=O)c1ccc(F)cc1
inactive: [1] 87.4% | [8] 80% | [3] 71% | [4] 69% | [5] 107% | [9] 78.2% | [10] 92.6% | [6] 96.9% | [7] 73.9%

Cc1cc(NCc2cc(Nc3ccnc4cc(Cl)ccc34)ccc2F)nc(N2CCOCC2)n1
inactive: [8] 36.3% | [3] 76.5% | [10] 16.1% | [6] 16.5% | [7] 25%
active: [1] -13% | [4] 7.29% | [5] 0.55%

Cc1cc[c-]cc1.Fc1c[c-]c(-c2ccccn2)c(F)c1.[Pt+2].c1ccc(P(C[PH+](c2ccccc2)c2ccccc2)c2ccccc2)cc1
inactive: [1] 16.8% | [8] 11% | [3] 23.6% | [9] 23.5% | [10] 12.9% | [6] 39.6% | [7] 87.3%
active: [4] -2.01% | [5] -3.95%

c1ccc2c(c1)nc(CN1CCOCC1)n1cc(N3CCCC3)nc21
inactive: [1] 87% | [8] 94.5% | [3] 92.9% | [4] 111% | [5] 89.8% | [6] 92.5% | [7] 99%

Cc1cc(NCCCCNc2ccnc3cc(Cl)ccc23)nc(Nc2ccc(C(=O)N3CCCCC3)cc2)n1
active: [1] -29% | [8] 7.65% | [10] 8.51% | [6] -28.9%
inactive: [3] 82.7% | [4] 34.8% | [5] 97.2% | [9] 29.8% | [7] 47.5%

N=C1C(c2nc(-c3ccc(Br)cc3)cs2)=C(O)CN1CC1CCCO1 (stereo not given)
inactive: [1] 38.9% | [8] 52.7% | [3] 89.2% | [4] 75% | [5] 113% | [9] 46.2% | [10] 105% | [6] 89% | [7] 76.3%

C[n+]1cccc(CC(=O)NO)c1
inactive: [1] 98.4% | [8] 95.3% | [3] 110% | [4] 106% | [9] 101% | [10] 110% | [6] 101% | [7] 105%

COc1ccc(-c2nc3c(N)c(CO)c(C)nc3o2)cc1
inactive: [1] 100% | [8] 110% | [3] 85.1% | [4] 104% | [5] 106% | [9] 86.9% | [10] 103% | [6] 105% | [7] 89.7%

CCc1ccccc1-n1c(N)c(C#N)c(-c2ccc(N(C)C)cc2)c(C#N)c1=O
inactive: [2] 74.7% | [8] 101% | [3] 97% | [4] 99% | [5] 107% | [9] 90.8% | [10] 97% | [6] 92.2% | [7] 94.8%
